In the supplement of paper PMC5662767:
Counter-ions that a name gives are not always drawn.

Tested on: Drosophila S2 cl14 SmoIP sensor cells
Assay: normalized SmoIP GFP fluorescence (untreated unstimulated = 0%, untreated Hh-stimulated = 100%); higher = more Smo activation sensor fluorescence
Conditions: compound concentration: 2 uM, 24 h
[1] = stimulation: Hh conditioned medium (+Hh)
[2] = stimulation: mock conditioned medium (-Hh)
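Further: flow cytometry read-out as median GFP intensity of gated cells, compounds added 30 min before Hh-conditioned or mock medium, mock-treated cells serving as unstimulated baseline.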

SMILES	normalized SmoIP GFP fluorescence [1] [%]	normalized SmoIP GFP fluorescence [2] [%]
C=CCc1cccc(/C=N/NC(=O)CN2CCN(Cc3ccccc3)CC2)c1O	154	-5.53
Cc1ccc(C(=O)NCCCCCC(=O)Nc2ccccc2N)cc1 [rg2833-rgfp109]	101	-3.05
CN(C)Cc1c(C(=O)NCCOc2ccc(C(=O)NO)cc2)oc2ccccc12	211	35.2
CC(=O)N1CCN(c2ccc(OCC3COC(Cn4ccnc4)(c4ccc(Cl)cc4Cl)O3)cc2)CC1 (stereo not given) [Ketoconazole]	109	2.64
CN(C)CC(c1ccc(O)cc1)C1(O)CCCCC1 (stereo not given) [desvenlafaxine-succinate]	103	-5.38
O=C1NC(=O)C(c2ccccc2[N+](=O)[O-])=C1Nc1ccc(O)c(Cl)c1	153	-16.1
CCOc1cc([C@@H](CS(C)(=O)=O)N2C(=O)c3cccc(NC(C)=O)c3C2=O)ccc1OC	142	-14.5
CNC(=O)c1ccccc1Nc1nc(Nc2ccc(N3CCOCC3)cc2OC)ncc1Cl	163	22.3
COC(=O)N[C@H](C(=O)N1CCC[C@H]1c1ncc(-c2ccc(-c3ccc(-c4cnc([C@@H]5CCCN5C(=O)[C@@H](NC(=O)OC)C(C)C)[nH]4)cc3)cc2)[nH]1)C(C)C	112	7.39
CCN1CCN(Cc2ccc(-c3cc4c(N[C@H](C)c5ccccc5)ncnc4[nH]3)cc2)CC1	97	6.52
Nc1nnc(-c2cccc(Cl)c2Cl)c(N)n1 [lamotrigine]	101	-3.5
CN1CCN(c2ccc3nc(-c4c(N)c5c(F)cccc5[nH]c4=O)[nH]c3c2)CC1 [dovitinib]	240	72.9
COc1ccc(C(=O)Nc2sc3c(c2C(N)=O)CCCC3)cc1OC	128	-9.85
CC1(C)CCC(c2ccc(Cl)cc2)=C(CN2CCN(c3ccc(C(=O)NS(=O)(=O)c4ccc(N[C@H](CCN5CCOCC5)CSc5ccccc5)c(S(=O)(=O)C(F)(F)F)c4)cc3)CC2)C1	108	20.1
O=S(=O)(c1cccc2cnccc12)N1CCCNCC1 [Fasudil-HCl(HA-1077)]	97	-3.93
COC(=O)c1ccc2c(c1)NC(=O)/C2=C(\Nc1ccc(N(C)C(=O)CN2CCN(C)CC2)cc1)c1ccccc1	108	7.92
Cc1ccc2nc(NCCN)c3ncc(C)n3c2c1	137	-9.4
Nc1ncnc2n[nH]c(Nc3ccc(F)cc3)c12	89.9	2.64
CNCCC(Oc1ccc(C(F)(F)F)cc1)c1ccccc1 (stereo not given) [Fluoxetine-hydrochloride]	111	1.89
CNC(=O)c1ccc2cc([C@@]3(O)CCn4cncc43)ccc2c1	104	-1.56

SMILES	normalized SmoIP GFP fluorescence [1] [%]	normalized SmoIP GFP fluorescence [2] [%]
O=C1C[C@@H](c2ccc(O)cc2)Oc2cc(O)cc(O)c21 [Naringenin]	106	-6.61
CC(=O)N[C@@H](CS)C(=O)O [Acetylcysteine]	111	1.57
CCCCNc1ccc(C(=O)OCCN(C)C)cc1 [tetracaine-hydrochloride-pontocaine]	117	-6.34
O=C(NCc1ccc(Oc2ccccc2)cc1)c1nc(-c2cc(Br)c(O)c(Br)c2)no1 [iowh032]	117	20
COc1ccc(-c2oc3c(CC=C(C)C)c(O[C@@H]4O[C@H](CO)[C@@H](O)[C@H](O)[C@H]4O)cc(O)c3c(=O)c2O[C@@H]2O[C@@H](C)[C@H](O)[C@@H](O)[C@H]2O)cc1 [Icariin]	92.7	-3.27
Cn1cc(/C=C2\C(=O)Nc3cccnc32)c2ccccc21	158	60.2
Nc1nc(N)c2nc(-c3ccccc3)c(N)nc2n1 [triamterene]	104	-6.06
C[S+]([O-])c1ccc(-c2nc(-c3ccc(F)cc3)c(-c3ccncc3)[nH]2)cc1 (stereo not given)	119	-5.98
CCN(CC)CCCC(C)Nc1nc(C)cc(Nc2ccc3nc(C)cc(N)c3c2)n1 (stereo not given)	112	-4.53
CCc1nc(N)nc(N)c1-c1ccc(Cl)cc1 [Pyrimethamine]	101	0.702
O=C(c1ccc(OCCN2CCCCC2)cc1)c1c(-c2ccc(O)cc2)sc2cc(O)ccc12 [Evista]	118	6.52
CN1CCc2c(c3ccccc3n2Cc2ccc(C(=O)NO)cc2)C1 [tubastatin-a-hcl]	101	-1.83
Oc1ccc(/C=C/c2cc(O)cc(O)c2)cc1 [Resveratrol]	104	-4.25
Cc1cnc(Nc2ccc(OCCN3CCCC3)cc2)nc1Nc1cccc(S(=O)(=O)NC(C)(C)C)c1	173	8.54
O=C(O)C(Cc1ccccc1[N+](=O)[O-])=NNc1nc(-c2ccc(Cl)c(Cl)c2)cs1 (mixture of isomers)	127	46.7
CCCCc1oc2ccccc2c1C(=O)c1cc(I)c(OCCN(CC)CC)c(I)c1 [amiodarone-hcl]	112	1.69
CNCc1ccc(C)c(NC(=O)c2ccc(Nc3nc(-c4ccccc4)c4ccccc4n3)cc2)c1	124	11.6
COC1CCN(C(=O)c2cc(Cc3n[nH]c(=O)c4ccccc34)ccc2F)CC1	103	-3.5
C#Cc1cccc(Nc2ncnc3cc(OC)c(OCCCCCCC(=O)NO)cc23)c1	128	29.7
O=C1NC(=O)C(=Cc2ccc(-c3ccc(F)cc3)o2)S1 (stereo in doubt)	102	-2.48

SMILES	normalized SmoIP GFP fluorescence [1] [%]	normalized SmoIP GFP fluorescence [2] [%]
Cc1cc(C(C)(C)C)c(O)c(C)c1CC1=NCCN1 [Oxymetazoline-hydrochloride]	95.8	-3.5
C[C@H](NC(=O)Cc1cc(F)cc(F)c1)C(=O)N[C@H](C(=O)OC(C)(C)C)c1ccccc1	146	4.93
O=[N+]([O-])c1ccc2c(c1)S(=O)(=O)C=C2 [stattic]	116	-1.74
Oc1cc(O)cc(/C=C/c2ccc(O)c(O)c2)c1 [piceatannol]	114	-2.08
O=C(NC1CCOCC1)c1ccc(-c2cc(-c3c[nH]nc3-c3ccccn3)ccn2)cc1	168	-1.38
Cc1cnc(Nc2ccc(N3CCN(C)CC3)cc2)nc1Nc1cccc(S(=O)(=O)NC(C)(C)C)c1	159	-5.35
O=C(NCCCNc1nc(Nc2cccc(NC(=O)N3CCCC3)c2)ncc1I)c1cccs1	257	78.4
CN(C)Cc1cccc(N=C(c2ccccc2)c2c(O)[nH]c3cc(C(=O)N(C)C)ccc23)c1	86.4	-3.71
CN1CCC(=C2c3ccccc3CCc3cccnc32)CC1 [azatadine-dimaleate]	114	4.79
Cc1cc(OCc2nnc(SC3CCCC3)n2-c2cccnc2)ccc1-c1ccc(S(C)(=O)=O)cc1	96.7	13.7
CCC(CC)CC1(C(=O)Nc2ccccc2SC(=O)C(C)C)CCCCC1 [dalcetrapib-jtt-705]	137	-10.6
CC(C)NCC(O)COc1ccc(COCCOC(C)C)cc1 (stereo not given) [Bisoprolol-Fumarate]	103	8.79
O=C(O)COCCN1CCN(C(c2ccccc2)c2ccc(Cl)cc2)CC1 (stereo not given) [Cetirizine-di-hcl]	90.4	-7.27
COc1ccc(-n2nc(C(N)=O)c3c2C(=O)N(c2ccc(N4CCCCC4=O)cc2)CC3)cc1	102	-1.56
CN(C)[C@@H](CCOc1cccc2ccccc12)c1ccccc1 [Dapoxetine-hydrochloride(Priligy)]	115	-13.2
CC(C)C(=O)Oc1ccc(CO)cc1[C@H](CCN(C(C)C)C(C)C)c1ccccc1 [Fesoterodine-fumarate-Toviaz]	110	-4.53
CC(=O)S[C@@H]1CC2=CC(=O)CC[C@]2(C)[C@H]2CC[C@@]3(C)[C@@H](CC[C@@]34CCC(=O)O4)[C@H]12 [spironolactone]	102	-4.58
CCCCCCCCOc1ccccc1C(=O)Nc1ccc(C(=O)OCC[N+](C)(CC)CC)cc1 [otilonium-bromide]	109	-1.85
NC1(Cc2ccc(Cl)cc2)CCN(c2ncnc3[nH]ccc23)CC1	115	8.36
COC1=C2C[C@@H](C)C[C@H](OC)[C@H](O)[C@@H](C)/C=C(\C)[C@H](OC(N)=O)[C@@H](OC)/C=C\C=C(/C)C(=O)NC(=CC1=O)C2=O [geldanamycin]	209	46.6
